Only a selection was taken, and hits are over-represented in it overall.
Shiga toxin inh – inhibitors of Shiga toxin in Vero cells | Vero cells, Shiga toxin protein synthesis inhibition reporter | inhibition, % at 38.7 µM | actives 9.2% (n = 290,000) | AID 2315; in the data active means inhibition mostly above about 28%, no sharp cut-off; inactive means mostly below about 43%; further: 0% is about no effect
Lassa entry inh – blocks Lassa virus binding to or entry into cells; Lassa virus pseudotype entry inhibition, cell reporter; Potency, µM (highest dose often 37.9 µM), for the others: top-dose activity change, negative = inhibition, hits mostly inhibitors; actives 1.2% (n = 300,000); AID 540256; calls by dose curve; tested in HEK293 cells; further: potency means the concentration at half of the fitted maximal effect; on the % scale 0 is the no-effect control and ±100 the full control effect; nearly all actives have a fitted effect of over 50% in size
Vaccinia Venus – inhibitors of vaccinia virus (Venus reporter); Vaccinia virus Venus reporter expression, fluorescence; Potency, µM (doses to about 36.5 µM), without a hit: at the top dose activity change, negative = inhibition, most hits filed as inhibitors; actives 0.46% (n = 330,000); AID 720580; calls by dose curve; tested in A549 cells; further: potency means the concentration at half of the fitted maximal effect; on the % scale 0 is the no-effect control and ±100 the full control effect; nearly all actives have a fitted effect of over 30% in size
Cycloheximide cs – counter-screen hit for Shiga toxin inhibitors, cycloheximide. AID 2314. max response, %. actives 12% (n = 300,000). cell reporter, cycloheximide protein synthesis inhibition counterscreen; in the data active means max response mostly above about 13%, no sharp cut-off; inactive means mostly below about 14%; further: read at 38.3 µM for the half of the compounds with a filed dose; 0% is about no effect
Vaccinia mCherry – inhibitors of vaccinia virus infection (mCherry reporter signal) | Vaccinia virus mCherry reporter infection, fluorescence | Potency, µM (doses to about 36.5 µM), for inactives: at the highest dose activity change, negative = inhibition, most hits filed as inhibitors | actives 0.63% (n = 310,000) | AID 720579; calls by dose curve; tested in A549 cells; further: potency means the concentration at half of the fitted maximal effect; on the % scale 0 is the no-effect control and ±100 the full control effect; nearly all actives have a fitted effect of over 35% in size
MARV entry inh – inhibitors of Marburg virus binding or cell entry | actives 1.8% (n = 300,000) | Marburg virus pseudotyped entry inhibition, cell reporter | Potency, µM (titrated, usually from 37.8 µM), inactives show at the top dose activity change, negative = inhibition, usual class: inhibitors | AID 540276; calls by dose curve; tested in HEK293 cells; further: potency means the concentration at half of the fitted maximal effect; on the % scale 0 is the no-effect control and ±100 the full control effect
Starred values were filed as active, the others as inactive; i = inactive; ? = inconclusive; . = not tested or not shown; [ ] = remark or other dose.

SMILES | Shiga toxin inh | Lassa entry inh | Vaccinia Venus | Cycloheximide cs | Vaccinia mCherry | MARV entry inh
COc1cccc(CC(=O)Nc2nc3c(s2)C(=O)CC(C)(C)C3)c1 | 1 | 13%[46.1 µM] | -6% | -5 | i | ?
N#C/C(=C\c1cccc2ccccc12)c1nn(-c2ccccc2)c(N)c1C#N | . | ? | -16% | . | -24% | ?
Cc1sc2nc(C(C)C)nc(SCC(=O)N3c4ccccc4CC3C)c2c1C (stereo not given) | -4 | ? | -5% | -1 | 20% | ?
Oc1ccc(/C=N/Nc2nc(-c3ccc(Cl)cc3)cc(C(F)(F)F)n2)cc1 | 1 | ? | 11µM* | 11 | 11µM* | 11µM*
COc1ccc(CNC(=O)c2ccc(Sc3ccc(Cl)cc3)c(NC(C)=O)c2)c(OC)c1 | . | -22%[46.1 µM] | -16% | . | -14% | .
Cc1nn2c(-c3ccc(Cl)cc3)nnc2s1 | 6 | -7% | . | -4 | . | ?
Cc1cccc(C(=O)OCCN2CCOCC2)c1 | 41* | 8% | 0% | 26* | -11% | 5%
O=C(CSc1cccc[n+]1[O-])N1CCCc2ccccc21 | 15 | -1% | -1% | 23* | -3% | 23%[46.1 µM]
COc1ccccc1N1CCN(C(CNC(=O)C(=O)NCCc2ccccc2)c2cccnc2)CC1 (stereo not given) | . | -28%[46.1 µM] | -30% | . | -30% | .
COc1ccc(OC)c2nc(-c3cccnc3)ccc12 | 48* | 16% | -26% | 29* | -15% | 25%
COc1cc(-c2ccccc2)nc2ccccc12 | 20 | -18% | -24% | 4 | -27% | 0%[46.1 µM]
CCN1C(=O)/C(=C/N2CC(C)CC(C)C2)SC1=S (stereo not given) | -6 | 5% | -2% | 6 | 2% | 1%
Nn1c(Nc2ccccc2)nc2sc3c(c2c1=O)CCCC3 | 43 | 26% | -6% | 21* | -5% | -3%
Cc1cccc(C)c1OCC(=O)Nc1c(C(=O)c2ccc(Br)cc2)oc2ccccc12 | . | -17%[46.1 µM] | -5% | . | -9% | 20%[46.1 µM]
COc1cc(C(=O)NC(=S)Nc2ccc(Cc3ccncc3)cc2)cc(OC)c1OC | -10 | . | . | -3 | . | .
CC(C)CC1(C2CCCC2)NC(=O)NC1=O (stereo not given) | . | -1%[46.1 µM] | -3% | . | i | 16%[46.1 µM]
CC(=O)N1CCc2cc(S(=O)(=O)CCC(=O)NCc3ccc(F)cc3)ccc21 | 2 | . | . | -4 | . | .
Cc1occc1C(=O)Nc1sccc1C(N)=O | 35 | -2%[46.1 µM] | -23% | 38* | -6% | 15%[46.1 µM]
Cc1ccc(C(=O)O/N=C(\N)c2cccnc2)cc1[N+](=O)[O-] | 18* | ? | -5% | 78* | -23% | 6%
Cc1ccc(NC(=O)N2CCc3ccccc32)cc1 | 20 | ? | . | 21* | . | ?
COc1ccc(/C=N\NC(=O)c2ccccc2Br)cc1COc1c(F)c(F)cc(F)c1F | -11 | ? | ? | -2 | -20% | 6.3µM*
Cc1ccc(NC(=O)CN(C)S(=O)(=O)c2ccc3[nH]c(=O)oc3c2)c(C)c1 | 8 | . | 23%[7.34 µM] | 1 | 7%[7.34 µM] | .
O=C(Cn1ncc(Cl)c(Cl)c1=O)NCC1CCCCC1 | -8 | 18µM* | ? | 30* | -26% | ?
CCN(CC)CCNC(=O)c1ccc2c(c1NCCO)C(=O)c1ccccc1C2=O | 40* | . | . | 17 | . | .
Nn1c(SCC(=O)Nc2nc3ccccc3s2)nncc1=O | 40 | 19% | 3% | 23* | i | 1%
SMILES | Shiga toxin inh | Lassa entry inh | Vaccinia Venus | Cycloheximide cs | Vaccinia mCherry | MARV entry inh
CCOC(=O)CN1C(=O)S/C(=C/c2ccc(N3CCCCC3)o2)C1=O | -17 | -11% | 66% | 2 | -6% | 19%
COc1ccc(S(=O)(=O)Oc2ccc3ccccc3c2)cc1 | 23* | ? | -26% | 23* | ? | -2%
Cc1ccc(NC(=O)c2c(Nc3ccccc3C)sc(C(=O)c3ccccc3)c2N)cc1 | . | ? | -30% | . | ? | .
Cc1cccn2cc(CCNS(=O)(=O)c3cccs3)nc12 | 53 | ? | -13% | 21* | -14% | ?
Cc1ccc(C(C)NC(=O)Cc2cccs2)c(C)c1 (stereo not given) | 26 | ? | -17% | -1 | i | 1%
CC(=O)Nc1ccc(S(=O)(=O)Nc2cccc(-c3csc(C)n3)c2)cc1 | 8 | -20%[46.1 µM] | -3% | -2 | -6% | ?
Cc1nn(-c2ccccc2)cc1/C=N/NC(=O)c1cccs1 | 102* | . | . | 44* | . | .
COc1cc(-c2nc(-c3cccc(C)c3)no2)cc(OC)c1OC | 33* | -2% | -8% | 16* | -8% | 7%
COc1ccc(-c2cc(C(=O)N/N=C/c3sccc3C)c3ccccc3n2)c(OC)c1 | -6 | 3.2µM* | -20% | 5 | 28µM* | 5µM*
Nc1nonc1-n1nnc(C(=O)N/N=C/c2ccco2)c1CSc1ccc(Cl)cc1 | . | . | -25% | . | -9% | .
O=C(NCc1cccnc1)/C(=C\c1ccc(-c2cccc(Cl)c2)o1)S(=O)(=O)c1ccccc1 | -14 | ? | 10µM* | -13 | 11µM* | ?
COC(=O)N(C=Cc1ccc(OC)cc1)CCc1ccc(OC)c(OC)c1 | . | . | . | . | . | 3%[14.2 µM]
O=C(c1cc2c(s1)CCCCC2)N1CCN(c2ncccn2)CC1 | 19 | 13% | . | 9 | . | -17%
CCOc1ccccc1CNC(=O)c1cc2oc3ccccc3c2n1CC | -16 | 5.2µM* | 11% | 13 | -19% | 3.3µM*
CC1OC(CC(=O)O)CC2=C1C(=O)c1c(O)cccc1C2=O (stereo not given) | . | 0.56µM* | ? | . | ? | 0.5µM*
O=C(Nc1nccs1)c1ccc(S(=O)(=O)N2CCOCC2)cc1 | 44 | ? | -18% | 15* | -1% | ?
Cc1csc(NC(=O)C2COc3ccccc3O2)n1 (stereo not given) | 22 | ? | 1% | 13* | . | 4.5µM*
COc1cc(OC)c(OC)cc1/C=C/c1nc2cc3ccccc3cc2c(=O)n1-c1ccccc1Br | . | -5%[46.1 µM] | -7% | . | -11% | .
N#Cc1cc2c(nc1SCC(=O)N1CCCCC1)CCCCC2 | 100* | 10% | -10% | 61* | -5% | 0%[46.1 µM]
CCOC(=O)N1CCC(=NNc2nc3ccccc3s2)CC1 | 77* | . | . | 71* | . | 0%
Cc1cc(C(=O)N/N=C/c2cn(C)nc2C)c2ccccc2n1 | -3 | . | . | -4 | . | .
Brc1ccc(-c2nnc(-c3cccnc3)o2)cc1 | . | ? | -13% | . | -14% | 8%
O=S(=O)(NCCCCCNS(=O)(=O)c1c(F)cccc1F)c1ccc2c(c1)OCCO2 | -6 | . | . | 6 | . | .
O=C(Nc1ccc(F)cc1)c1cccc2ccccc12 | 15 | . | . | 24* | . | .
Cc1cc(=O)[nH]c(N/N=C/c2ccc(O)c(O)c2)n1 | 10 | -5% | -10% | -5 | ? | 2%[46.1 µM]
O=C(NCc1cc2ccccc2[nH]1)c1ccccc1F | . | 4% | -7% | 38* | -14% | ?
O=C(O)c1cc(C(=O)O)cc(-c2ccc(/C=c3/sc4nc5ccccc5n4c3=O)o2)c1 | 23 | 7%[46.1 µM] | -10% | -2 | i | 6%[46.1 µM]
